Reference: PubChem BioAssay
Active and inactive are the calls of the source.

Assays:
[1] = system: Plasmodium falciparum Sir2 (PF13_0152, Sir2A); assay: pfSir2 binders on small-molecule microarrays, primary screen, biochemical, small-molecule microarray, 635 nm fluorescence (AID 1098); details: small-molecule microarray binding, fluorescence 635 nm; higher = more signal;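 also: score merges spot fluorescence intensity with its signal-to-noise ratio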
[2] = small-molecule microarray binders of probe aDKK1, primary screen, biochemical, biotinylated probe, 635/667 nm fluorescence (AID 1099); details: higher = more signal;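 also: score merges 667nm spot fluorescence with signal to noise across triplicate slides; reference of the scale not given here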
[3] = small-molecule microarray binders of probe aCHRDL2, primary screen, biochemical, biotinylated probe, 635/667 nm fluorescence (AID 1100); details: higher = more signal
[4] = splicing luciferase reporter signal modulators, primary screen, spliceosome inhibition project, cell-based, HEK293, splice +/- reporter (AID 1101); details: luminescence, 24 h, higher = more signal, called active from +8 up or from −8 down;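 also: HEK293 cells carrying a splicing-competent luciferase reporter gene; test concentration not given here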
[5] = target: Fibroblast growth factor 10 (Homo sapiens) (UniProt O15520); assay: FGF10 binders on small-molecule microarrays, primary screen, biochemical, small-molecule microarray, 635 nm fluorescence (AID 1102); details: FGF10 binding, fluorescence 635 nm, higher = more signal
[6] = system: glycogen synthase kinase-3 (GSK3A per assay name; protocol says GSK3B); assay: GSK3 binders on small-molecule microarrays, primary screen, biochemical, small-molecule microarray, 635 nm fluorescence, GSK3A (AID 1103); details: small-molecule microarray binding, fluorescence 635 nm; higher = more signal; also: the record names both GSK3A and GSK3B
[7] = target: Epidermal growth factor receptor (Homo sapiens) (UniProt P00533); assay: EGFR binders on small-molecule microarrays, primary screen, biochemical, small-molecule microarray, 635 nm fluorescence (AID 1104); details: EGFR binding, higher = more signal;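 also: score merges 667 nm emission intensity with spot signal to noise over triplicate slides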
[8] = target: Follistatin-related protein 3 (Homo sapiens) (UniProt O95633); assay: FSTL3 binders on small-molecule microarrays, primary screen, biochemical, small-molecule microarray, 635 nm fluorescence (AID 1105); details: FSTL3 binding, higher = more signal;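 also: score merges emission near 667 nm and signal to noise per printed spot across three slides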
[9] = target: Dickkopf-related protein 1 (Homo sapiens) (UniProt O94907); assay: DKK1 binders on small-molecule microarrays, primary screen, biochemical, small-molecule microarray, 635 nm fluorescence scan (AID 1106); details: DKK1 binding, higher = more signal;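 also: score merges emission near 667 nm with signal to noise over three replicate slides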
[10] = system: Inhibin beta A chain (activin A); assay: INHBA (activin A) binders on microarrays, primary screen, biochemical, small-molecule microarray, 635 nm fluorescence scan (AID 1107); details: small-molecule microarray binding, higher = more signal;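 also: mouse activin A protein probed at 4.33 µg/mL on printed slides; score merges bound-protein fluorescence near 667 nm with spot signal-to-noise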

Chain of Dickkopf-related protein 1 (Homo sapiens) (O94907 whole entry, looked up): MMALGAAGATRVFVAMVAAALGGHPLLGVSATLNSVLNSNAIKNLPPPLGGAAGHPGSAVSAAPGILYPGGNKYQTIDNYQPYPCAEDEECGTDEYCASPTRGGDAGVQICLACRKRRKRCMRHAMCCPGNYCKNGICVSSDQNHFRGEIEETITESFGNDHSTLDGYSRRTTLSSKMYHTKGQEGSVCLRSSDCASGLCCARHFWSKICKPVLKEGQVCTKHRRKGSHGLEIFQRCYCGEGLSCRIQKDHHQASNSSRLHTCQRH
Chain of Follistatin-related protein 3 (Homo sapiens) (O95633 whole entry, looked up): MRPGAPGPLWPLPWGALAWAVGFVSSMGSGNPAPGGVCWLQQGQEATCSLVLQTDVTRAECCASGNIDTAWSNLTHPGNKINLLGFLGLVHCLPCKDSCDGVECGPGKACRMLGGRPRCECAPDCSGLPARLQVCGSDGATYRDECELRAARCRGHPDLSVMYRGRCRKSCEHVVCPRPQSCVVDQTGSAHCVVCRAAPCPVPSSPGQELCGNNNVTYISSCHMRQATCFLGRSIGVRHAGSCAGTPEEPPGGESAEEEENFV
Chain of Epidermal growth factor receptor (Homo sapiens) (P00533 whole entry, looked up): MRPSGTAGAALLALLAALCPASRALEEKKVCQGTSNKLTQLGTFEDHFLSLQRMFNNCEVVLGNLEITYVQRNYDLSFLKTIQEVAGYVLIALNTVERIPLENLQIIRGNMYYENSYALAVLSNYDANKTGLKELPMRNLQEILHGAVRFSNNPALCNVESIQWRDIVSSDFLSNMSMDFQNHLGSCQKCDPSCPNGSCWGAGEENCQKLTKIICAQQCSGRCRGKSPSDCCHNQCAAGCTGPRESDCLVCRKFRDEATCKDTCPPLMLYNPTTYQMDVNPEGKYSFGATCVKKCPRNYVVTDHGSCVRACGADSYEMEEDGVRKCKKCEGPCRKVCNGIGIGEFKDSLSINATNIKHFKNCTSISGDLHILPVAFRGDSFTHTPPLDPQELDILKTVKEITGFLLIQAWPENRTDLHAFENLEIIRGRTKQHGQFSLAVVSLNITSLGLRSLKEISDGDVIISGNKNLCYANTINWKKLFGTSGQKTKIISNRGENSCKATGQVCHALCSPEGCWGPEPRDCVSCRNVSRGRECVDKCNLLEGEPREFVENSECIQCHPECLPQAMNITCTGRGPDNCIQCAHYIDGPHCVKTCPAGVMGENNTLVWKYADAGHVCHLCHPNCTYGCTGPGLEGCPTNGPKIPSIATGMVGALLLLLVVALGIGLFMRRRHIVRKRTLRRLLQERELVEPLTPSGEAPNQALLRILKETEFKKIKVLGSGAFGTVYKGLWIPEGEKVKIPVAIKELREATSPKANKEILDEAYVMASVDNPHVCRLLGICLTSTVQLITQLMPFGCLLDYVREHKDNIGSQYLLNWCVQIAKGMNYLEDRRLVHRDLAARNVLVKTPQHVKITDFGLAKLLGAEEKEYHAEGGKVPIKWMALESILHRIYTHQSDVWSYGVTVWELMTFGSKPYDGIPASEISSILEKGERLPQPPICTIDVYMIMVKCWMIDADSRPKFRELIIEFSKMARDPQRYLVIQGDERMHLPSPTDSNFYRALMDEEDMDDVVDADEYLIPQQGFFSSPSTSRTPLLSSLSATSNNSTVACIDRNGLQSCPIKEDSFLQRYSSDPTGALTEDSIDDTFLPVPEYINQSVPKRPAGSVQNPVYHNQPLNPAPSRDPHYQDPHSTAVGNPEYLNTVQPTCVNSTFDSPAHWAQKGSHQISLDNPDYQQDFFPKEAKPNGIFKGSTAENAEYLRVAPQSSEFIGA
Chain of Fibroblast growth factor 10 (Homo sapiens) (O15520 whole entry, looked up): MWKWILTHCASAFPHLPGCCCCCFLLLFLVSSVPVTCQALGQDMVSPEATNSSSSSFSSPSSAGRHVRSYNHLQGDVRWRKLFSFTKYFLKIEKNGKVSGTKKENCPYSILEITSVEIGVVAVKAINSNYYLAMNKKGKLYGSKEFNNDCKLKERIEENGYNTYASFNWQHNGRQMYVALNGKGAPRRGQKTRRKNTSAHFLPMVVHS

Compound	composite z-score [1]	composite z-score [2]	composite z-score [3]	z-score [4]	composite z-score [5]	composite z-score [6]	composite z-score [7]	composite z-score [8]	composite z-score [9]	composite z-score [10]
COC(=O)[C@@]1(Cc2ccc(F)cc2)[C@H]2c3cc(C(=O)N4CCCC4)n(Cc4ccc(C(F)(F)F)nc4)c3C[C@H]2CN1C(=O)c1ccccc1	0.513	0.16	1.33	-0.375 (inactive)	0.472	1.3	0.643	1.19	-0.417	0.843
C=C(C(=O)CC[C@@H](OC(=O)c1cccnc1)c1cccc(OCCO)c1)C(C)C	1.32	0.28	0.0064	3.07 (inactive)	0.959	-0.521	0.111	0.343	0.109	0.867
CC(CO)N1C(=O)[C@@H]2[C@H]3C(=O)OCC=C[C@H]3OC23C=CCN(c2ccc4ccccc4c2)C(=O)[C@@H]13 (stereo not given in full)	-0.893	-0.0682	0.725	0.445 (inactive)	-0.916	-1.56	-1.64	-1.66	-1.83	-1.18
CC[C@@H](O[Si](C#C[Si](C(C)C)(C(C)C)C(C)C)(C(C)C)C(C)C)c1cn([C@H](CO)Cc2ccccc2)nn1	0.954	-0.331	-0.592	0.131 (inactive)	0.675	0.566	0.236	0.675	0.39	-0.092
C=CCNC(=O)[C@H]1[C@@H]2C(=O)O[C@@H](c3ccccc3)[C@@H](c3ccccc3)N2[C@@H](c2ccc(OCCO)cc2)[C@]12C(=O)N(C(=O)OCCOC)c1ccc(C#CCC(C(=O)OC)C(=O)OC)cc12	1.4	0.713	0.997	0.345 (inactive)	1.44	1.16	0.524	1.08	0.5	0.768
[N-]=[N+]=Nc1ccccc1C[C@]1(C(=O)N2CCCCC2)N=C(c2ccc(OCCCO)cc2)O[C@H]1c1ccccc1	1.46	1.01	1.11	-0.117 (inactive)	1.25	0.952	0.102	0.616	0.26	0.781
CC(C)(C)OC(=O)CC[C@]1(C(=O)N2CCOCC2)COC(c2ccc(OCCCO)cc2)=N1	1.45	0.37	0.668	-0.713 (inactive)	0.164	-0.668	0.727	-0.87	-1.34	0.309
O=C1C2C=CC(C(O)C3CCCCC3)N(Nc3ccccc3F)C2C(=O)N1c1ccccc1 (stereo not given)	1.12	1.15	0.95	-0.505 (inactive)	0.873	1.29	0.157	1.08	-0.498	1.1
CC1CC/C=C\[C@H]2OC34C=CCN(CCN5CCOCC5)C(=O)[C@H]3N(C(CO)C(C)C)C(=O)[C@@H]4C2C(=O)O1 (stereo not given in full)	1.5	-0.155	0.0473	-0.192 (inactive)	-0.268	0.169	-0.31	-0.239	-0.112	1.17
CCOC(=O)C=C1C[C@@H](c2cccc([N+](=O)[O-])c2)O[C@@H](c2cccc([N+](=O)[O-])c2)O1	0.765	1.15	0.895	0.435 (inactive)	0.567	1.27	0.46	0.747	0.514	0.594
COc1ccc([Si](C)(C)[C@H]2[C@H](CC(=O)N3CCC[C@H]3CO)O[C@@]3(C(=O)N(Cc4cccc(N5CCCCC5=O)c4)c4ccccc43)[C@@H]2C)cc1	1.01	-0.297	-0.441	1.06 (inactive)	1.3	1.21	0.532	1.26	0.823	0.248
COc1ccc([Si](C)(C)[C@H]2[C@H](CC(=O)N(CCO)Cc3ccccc3)O[C@@]3(C(=O)N(Cc4cccc(N5CCCCC5=O)c4)c4ccccc43)[C@@H]2C)cc1	0.535	-0.147	-0.13	-2.32 (inactive)	0.114	-0.0519	-0.0805	0.436	0.327	0.167
CCCCC=C[C@@H](NC(=O)C(C)(C)C)c1ccccc1	0.641	0.715	0.609	0.41 (inactive)	0.548	1.25	0.357	0.508	0.15	0.173
COC(=O)C(CC#Cc1ccc2c(c1)[C@]1(C(=O)N2)[C@H](C(N)=O)[C@H]2C(=O)O[C@H](c3ccccc3)[C@H](c3ccccc3)N2[C@@H]1c1ccccc1OCCO)C(=O)OC	1.39	-0.109	0.567	1.09 (inactive)	0.785	1.15	-0.0452	0.385	-0.151	-0.278
CN1C(=O)C2C(C1=O)C1C=C(CCCO)C2C(C2CC2)N1C (stereo not given)	0.264	0.0917	0.38	-0.89 (inactive)	-0.158	-0.83	0.0501	-0.694	-0.741	0.411
C=C(COC)C(=O)CC[C@H](OC(C)=O)c1ccccc1OCCO	0.858	-0.348	0.151	-0.0648 (inactive)	1.5	-0.41	-0.567	-0.262	0.0024	1.13
C=C(CCCC)C(=O)CC[C@H](OC(=O)c1ccccc1-c1ccccc1C(=O)O)c1cccc(OCCO)c1	0.642	-0.399	-0.454	-0.289 (inactive)	-0.282	-0.121	-0.988	-0.578	0.0668	1.33

Compound	composite z-score [1]	composite z-score [2]	composite z-score [3]	z-score [4]	composite z-score [5]	composite z-score [6]	composite z-score [7]	composite z-score [8]	composite z-score [9]	composite z-score [10]
COc1ccc(C(=O)Nc2ccc(CN3C(=O)[C@@]4(O[C@@H](CC(=O)N(CCO)Cc5ccccc5)[C@H]([Si](C)(C)c5ccc(OC)cc5)[C@H]4C)c4ccccc43)cc2)cc1	0.901	-0.0966	-0.351	-1.78 (inactive)	0.201	-0.185	0.7	0.335	0.502	0.432
COC(=O)C1=CC(CCCO)=CC(c2ccc(CN3CCCC3)cc2)N(C)C=C1C(=O)OC (stereo not given)	1.65	0.629	0.549	0.657 (inactive)	0.883	-0.302	-0.138	0.345	-0.36	0.861
C=CCNC(=O)[C@H]1[C@@H]2C(=O)O[C@@H](c3ccccc3)[C@@H](c3ccccc3)N2[C@@H](c2ccc(OCCO)cc2)[C@]12C(=O)N(C(=O)OCCOC)c1ccc(C#CCNC(N)=O)cc12	1.27	0.02	0.687	0.0908 (inactive)	1.3	0.998	0.686	0.989	0.998	0.823
C=C(C(=O)CC[C@@H](OC(=O)c1ccccc1-c1ccccc1C(=O)O)c1ccc(OCCO)cc1)C(C)C	0.994	-0.0581	-0.375	0.379 (inactive)	1.22	0.674	0.267	1.08	0.776	0.768
COc1ccc(-c2cc3c(c(CCc4ccccc4)n2)[Si](C(C)C)(C(C)C)O[C@H]3c2ccccc2)cn1	-0.576	0.0477	-0.12	-0.879 (inactive)	0.332	-0.237	-0.0109	0.362	-0.0079	0.343
O=C1C2C=CC(C(O)C(c3ccccc3)c3ccccc3)N(Nc3ccccc3F)C2C(=O)N1c1ccccc1 (stereo not given)	0.802	0.632	0.786	0.34 (inactive)	1.38	1.32	0.292	1.39	0.0465	0.875
CC1(C)OB(/C=C\CC(OC(=O)c2ccncc2)c2ccccc2)OC1(C)C (stereo not given)	0.398	1.17	1.47	0.639 (inactive)	-0.951	-0.131	-1.31	-0.0031	-1.26	1.75
COC(=O)[C@@]1(Cc2ccc(F)cc2)[C@H]2c3cc(C(=O)N4CCCC4)n(CCSCCO)c3C[C@H]2CN1C(=O)c1ccccc1	1.33	1.02	1.22	-2.25 (inactive)	0.26	-0.273	-0.707	-0.803	-0.957	1.06
COC(=O)[C@@]1(Cc2ccc(F)cc2)[C@H]2c3cc(C(=O)N4CCCC4)n(Cc4ccc(OC(F)(F)F)cc4)c3C[C@H]2CN1C(=O)c1ccccc1	0.776	0.142	0.548	1.08 (inactive)	-0.135	-0.141	-0.564	-1.03	-0.559	0.602
CO[C@H]1O[C@H](CO)[C@@H](OC(=O)CCc2ccccc2)[C@@H]2OC(=O)[C@@H](Cc3ccc4ccccc4c3)C/C=C/C[C@H](Cc3ccc4ccccc4c3)C(=O)O[C@@H]12	1.08	-0.653	0.46	-0.779 (inactive)	-0.361	-0.346	-0.691	0.0223	-1.19	0.499
CC[C@@H](O[Si](C#C[Si](C(C)C)(C(C)C)C(C)C)(C(C)C)C(C)C)c1cn(Cc2cccc(Cl)c2)nn1	0.433	-0.0597	-0.3	0.453 (inactive)	0.418	0.791	0.293	0.775	0.388	0.232
N#Cc1ccc(NN2C(C(O)c3ccc(B(O)O)cc3)C=CC3CN(c4ccccc4)C(=O)C32)cc1 (stereo not given)	0.35	0.0933	0.584	0.441 (inactive)	-0.792	-0.824	-0.533	-0.172	-0.445	0.462
COC(=O)[C@]1(Cc2ccccc2N=[N+]=[N-])N=C(c2ccc(OCCCO)cc2)O[C@@H]1c1ccccc1CN=[N+]=[N-]	0.843	2.44	1.13	2.71 (inactive)	0.975	0.712	0.0466	0.315	0.236	1.1
COc1c(C)cc(-c2cc3c(c(CCc4ccccc4)n2)[Si](C(C)C)(C(C)C)O[C@H]3c2ccccc2)cc1C	0.994	-0.137	-0.169	-1.48 (inactive)	-0.168	-0.914	-0.275	-0.257	-0.204	-0.0185
CN(C)CCCCNC(=O)[C@H]1C[C@H]2C(=O)N[C@@H](CCCCN(C)C)C(=O)N2[C@H]1c1ccc(O)cc1	1.12	-0.265	-0.508	-1.73 (inactive)	0.174	-0.0777	0.821	0.592	1.16	-0.0636
O=C1NC(=O)C2C1C=CC(C(O)C(c1ccccc1)c1ccccc1)N2Nc1ccccn1 (stereo not given)	0.737	1.25	1.15	0.864 (inactive)	0.909	-0.145	0.457	0.503	0.593	1.32
